# Experimental data from the supplement of paper PMC11732987, “Enantioselective OTUD7B fragment discovery through chemoproteomics screening and high-throughput optimisation” (Communications Chemistry, 2025).
# Target: T1, VCPIP1 (UniProt Q96JH7)
# T1 sequence (whole entry): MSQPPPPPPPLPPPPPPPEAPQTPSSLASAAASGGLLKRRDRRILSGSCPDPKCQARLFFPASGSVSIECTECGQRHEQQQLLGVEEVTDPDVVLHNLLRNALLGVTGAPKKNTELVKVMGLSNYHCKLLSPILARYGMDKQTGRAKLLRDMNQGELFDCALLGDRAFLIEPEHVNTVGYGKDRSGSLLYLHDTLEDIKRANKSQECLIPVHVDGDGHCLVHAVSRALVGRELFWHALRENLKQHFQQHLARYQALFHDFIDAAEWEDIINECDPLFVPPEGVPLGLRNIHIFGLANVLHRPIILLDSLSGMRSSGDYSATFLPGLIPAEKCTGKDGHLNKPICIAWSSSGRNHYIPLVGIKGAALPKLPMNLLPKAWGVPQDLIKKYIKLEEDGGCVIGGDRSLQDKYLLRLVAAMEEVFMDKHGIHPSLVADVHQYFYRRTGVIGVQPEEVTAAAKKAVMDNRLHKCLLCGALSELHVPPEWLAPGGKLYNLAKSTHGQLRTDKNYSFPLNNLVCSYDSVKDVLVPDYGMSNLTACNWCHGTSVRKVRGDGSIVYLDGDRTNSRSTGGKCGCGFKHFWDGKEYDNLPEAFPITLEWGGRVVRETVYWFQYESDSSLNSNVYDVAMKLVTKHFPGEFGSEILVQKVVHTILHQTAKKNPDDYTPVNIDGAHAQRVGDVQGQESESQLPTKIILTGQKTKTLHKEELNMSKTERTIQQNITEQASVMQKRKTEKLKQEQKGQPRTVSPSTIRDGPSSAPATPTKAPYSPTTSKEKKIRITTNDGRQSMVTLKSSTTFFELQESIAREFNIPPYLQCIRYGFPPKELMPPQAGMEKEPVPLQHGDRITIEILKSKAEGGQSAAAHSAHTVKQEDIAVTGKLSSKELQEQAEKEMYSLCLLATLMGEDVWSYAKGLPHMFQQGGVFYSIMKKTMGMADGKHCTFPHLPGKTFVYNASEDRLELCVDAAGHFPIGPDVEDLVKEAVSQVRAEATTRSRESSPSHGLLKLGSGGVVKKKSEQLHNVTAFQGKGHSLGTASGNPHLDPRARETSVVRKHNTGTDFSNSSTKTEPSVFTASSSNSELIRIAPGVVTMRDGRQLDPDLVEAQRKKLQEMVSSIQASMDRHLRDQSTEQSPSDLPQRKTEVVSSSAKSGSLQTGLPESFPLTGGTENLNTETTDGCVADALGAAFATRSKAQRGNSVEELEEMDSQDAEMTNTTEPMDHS
# Experiment: log2 ratio of Biotin-Ahx-Ub-VS probe labelling (fragment/DMSO); higher = less target engagement (more negative = stronger competition), active = hit call of the paper (q ≤ 0.05, log2 ratio ≤ -1)
# Details: compound concentration: 200 uM; treatment time: 3 h
# Description: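 Competitive ABPP in HEK293T cell lysate. Lysates were treated with each chloroacetamide fragment at 200 µM for 3 h, then with Biotin-Ahx-Ub-VS (0.5 µM, 1 h), NeutrAvidin-enriched and analysed by diaPASEF LC-MS/MS. Protein LFQ was median-normalised; average log2 ratio is fragment/DMSO from an unpaired t-test (n=3 treated, n=44 DMSO). Hits: q ≤ 0.05, log2 ratio ≤ -1, unique peptides ≥ 2.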
row,Compound,log2 ratio of Biotin-Ahx-Ub-VS probe labelling
1,CC(c1ccccc1)N(C)C(=O)CCl (stereo not given),-0.328 (inactive)
2,Cl.O=C(CCl)N1CCCC(c2ncc[nH]2)C1 (stereo not given),-0.387 (inactive)
3,O=C(CCl)N1CCc2ccccc2C(O)C1 (stereo not given),-0.506 (inactive)
4,CCN(C(=O)CCl)C1CCS(=O)(=O)C1 (stereo not given),0.0777 (inactive)
5,Cc1c(C#N)c(NC(=O)CCl)n(Cc2ccco2)c1C,-2.32 (active)
6,Cl.O=C(CCl)N[C@H]1C[C@@H](n2cccn2)C1,-0.848 (inactive)
7,O=C(CCl)NCC(=O)N1CCCC1,-0.323 (inactive)
8,O=C(CCl)NC1CCC2(CC1)OCCO2,-0.827 (inactive)
9,Cc1ccc(-c2nnc(C)[nH]2)c(NC(=O)CCl)c1,-2.55 (active)
10,N#Cc1ccc(Cl)cc1NC(=O)CCl,-1.7 (active)
11,O=C(CCl)N1CCOCCC1c1ccccc1 (stereo not given),-0.265 (inactive)
12,O=C(CCl)N1CC2(CCOCC2)C1,-0.356 (inactive)
13,O=C(CCl)NCc1ccc(N2CCOCC2)nc1,-2 (active)
14,COc1ccc(C2CCCN2C(=O)CCl)c(OC)c1 (stereo not given),-0.545 (inactive)
15,CNC(=O)C1(NC(=O)CCl)CCCCC1,-0.262 (inactive)
16,Cc1nc(CN2CCN(C(=O)CCl)CC2)cs1,-0.304 (inactive)
17,O=C(CCl)Nc1ccccc1C(F)(F)F,-0.635 (inactive)
18,CS(=O)(=O)c1ccc(NC(=O)CCl)cc1,-1.23 (active)
19,O=C(CCl)NCc1ccc(Cl)cc1,-1.16 (active)
20,CCN(C(=O)CCl)C1CCCCC1,-0.114 (inactive)

row,Compound,log2 ratio of Biotin-Ahx-Ub-VS probe labelling
1,Cc1nc(CNC(=O)CCl)c2ccccn12.Cl,-0.406 (inactive)
2,O=C(CCl)NCCC1COCCO1 (stereo not given),-0.791 (inactive)
3,O=C(CCl)N1CCC[C@@H]1c1ccon1,-0.499 (inactive)
4,Cc1ccc(C)c(Oc2ccc(CNC(=O)CCl)cn2)c1.Cl,-1.8 (active)
5,Cc1ccc2nnc(CNC(=O)CCl)n2c1,-1.34 (active)
6,N#Cc1cnn(-c2ccccc2)c1NC(=O)CCl,-2.18 (active)
7,CC(NC(=O)CCl)c1csc(-c2ccccc2)n1.Cl (stereo not given),-2.16 (active)
8,O=C(CCl)NCc1noc(C2CC2)n1,-0.61 (inactive)
9,COc1cc(Cl)c(C)cc1NC(=O)CCl,-1.24 (active)
10,Cl.Cn1ncc2c1CC(NC(=O)CCl)CC2 (stereo not given),-0.665 (inactive)
11,Cc1ccc(CNC(=O)CCl)nc1C.Cl,-2.09 (active)
12,O=C(CCl)Nc1ccc(F)cc1Cl,-1.05 (active)
13,Cc1ncsc1CCNC(=O)CCl,0.0583 (inactive)
14,CN(CCc1ncc(Br)cn1)C(=O)CCl.Cl,-2.5 (active)
15,N#Cc1ccc(CNC(=O)CCl)cc1,-1.31 (active)
16,Cc1ccc(N2CCC(NC(=O)CCl)C2=O)cc1 (stereo not given),-2.9 (active)
17,O=C(CCl)NC(Cn1ccccc1=O)c1ccccc1 (stereo not given),-0.334 (inactive)
18,NC(=O)C(Cc1ccccc1)NC(=O)CCl (stereo not given),-0.38 (inactive)
19,Cc1n[nH]c(=O)c2c(NC(=O)CCl)oc(C)c12,-0.15 (inactive)
20,O=C(CCl)N[C@H]1CCS(=O)(=O)c2ccccc21,-0.862 (inactive)
